In the library only some 3.6% were active in any assay of this set; here they are far more common.
GDH-TPI counter-1 = GDH-TPI coupled enzyme inhibition counter-screen; 360,000 compounds, 1.2% hits; GDH-TPI coupled enzyme counterscreen, NADH absorbance; inhibition, % at 4.8 µM; in the data active = inhibition above about 30%;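 note: 0% = DMSO wells and 100% = wells lacking the enzyme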
Mtb hypoxia rep = Mtb hypoxia fluorescent reporter inhibition; M. tuberculosis hypoxia-regulated fluorescent reporter, fluorescence; fluorescence inhibition, % (no concentration beside the values); 300,000 compounds, 0.1% hits; in the data active = fluorescence inhibition mostly above about 23%, no sharp cut-off; inactive = mostly below about 17%
Mtb bLac sens = beta-lactam sensitization of Mtb H37Rv | 330,000 compounds, 0.27% hits | inhibition, % at 25 µM | AID 434955 | M. tuberculosis H37Rv growth with meropenem, percent inhibition; call rule not given here;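 note: growth measured after seven days incubation then overnight dye step; 0% = bacteria only wells and 100% = bacteria with antibiotic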
FBA Mtb inh = Mtb fructose-bisphosphate aldolase inhibition | P9WQA3 | inhibition, % at 1 µM | 360,000 compounds, 2.3% hits | purified M. tuberculosis FBA, fluorescence read-out;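 note: 0% = vehicle and 100% = reference inhibitor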
Target sequence (P9WQA3 whole entry, looked up): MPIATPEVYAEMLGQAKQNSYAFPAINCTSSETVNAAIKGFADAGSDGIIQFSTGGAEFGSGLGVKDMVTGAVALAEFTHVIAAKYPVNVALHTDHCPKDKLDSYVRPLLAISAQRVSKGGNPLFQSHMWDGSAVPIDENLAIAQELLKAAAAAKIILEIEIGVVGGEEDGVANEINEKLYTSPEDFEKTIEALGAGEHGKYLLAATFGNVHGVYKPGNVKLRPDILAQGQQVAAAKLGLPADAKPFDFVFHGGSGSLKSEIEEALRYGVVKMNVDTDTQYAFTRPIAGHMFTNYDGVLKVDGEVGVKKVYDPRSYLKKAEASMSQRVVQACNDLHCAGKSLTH
VHR inh abs = blocks human VHR1 dual specificity phosphatase. recombinant VHR phosphatase, pNPP absorbance. AID 1654. inhibition, % at 13.3 µM. 290,000 compounds, 0.52% hits. P51452; in the data active = inhibition above about 50%
Target sequence (P51452 whole entry, looked up): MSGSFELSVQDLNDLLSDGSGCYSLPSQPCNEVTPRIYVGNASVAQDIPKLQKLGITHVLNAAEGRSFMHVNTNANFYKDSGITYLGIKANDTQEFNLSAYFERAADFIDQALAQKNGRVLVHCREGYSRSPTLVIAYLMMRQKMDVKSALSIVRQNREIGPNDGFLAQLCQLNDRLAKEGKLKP
Mtb FBA confirm = Mtb FBA inhibition, confirmed | shares compounds with FBA Mtb inh | purified M. tuberculosis FBA, fluorescence read-out | inhibition, % at 1 µM | 5,600 compounds, 78% hits | AID 651616;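 note: 0% = vehicle wells and 100% = reference inhibitor wells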
GDH-TPI counter-2 = counter-screen for M. tuberculosis FBA inhibitors: GDH-TPI coupled enzyme inhibition | shares compounds with FBA Mtb inh | 5,600 compounds, 81% hits | inhibition, % at 1 µM | GDH-TPI coupled enzyme counterscreen, fluorescence; in the data active = inhibition above about 10%
GDH-TPI dose = inhibits GDH-TPI coupling enzymes in dose response; shares compounds with FBA Mtb inh; GDH-TPI coupled enzyme assay, fluorescence, artifact counterscreen; IC50, µM; 170 compounds, 79% hits; call rule not given here
Numbers without * were called inactive; ? = inconclusive; nt = no result given; + = active, no number. Cut-off read from the data, not from the text of the source, unless noted: active = inhibition above about 27%; inactive = the rest.

SMILES	GDH-TPI counter-1	Mtb hypoxia rep	Mtb bLac sens	FBA Mtb inh	VHR inh abs	Mtb FBA confirm	GDH-TPI counter-2	others
CN(C)C(=O)Oc1ccc(-c2cn3cc(C(F)(F)F)ccc3n2)cc1	6	2	2	34*	-20	70*	59*
CCOC1OC(C(=O)N2CCN(C)CC2)=CC(C2CCCCC2)C1CCCO (stereo not given)	nt	-3	nt	nt	nt	nt	nt
c1ccc(CSc2nccc(-c3ccco3)n2)cc1	13	1	9	0	nt	nt	nt
Cc1csc2ncc(C(=O)NCCc3ccccc3)c(=O)n12	29	15	-6	52*	-2	122*	104*
CCOc1ccc(-c2cc(C(=O)NCCCN3CCOCC3)c3ccccc3n2)cc1	25	8	-8	35*	34	116*	88*
Cc1ccc(S(=O)(=O)N2C(c3cccc(C)c3)CC=C(C(=O)O)C2c2ccccc2F)cc1 (stereo not given)	nt	-5	nt	nt	nt	nt	nt
CC(C)=CCn1c2ccc(NC(=O)Nc3ccc(N(C)C)cc3)cc2c(=O)n1C	4	nt	nt	3	nt	nt	nt
Cc1ccc2c(N)c(C)ccc2c1	13	nt	-4	49*	43	-2	-6
Cc1ccc(C(=O)Nc2nnc(NC(=S)Nc3ccccc3)s2)cc1	24	13	47	-2	-1	nt	nt
COc1ccc(C(=O)COc2ccc3ccc(=O)oc3c2)c(OC)c1	13	nt	100	25	-9	nt	nt
CCOC(=O)C1C2COc3ccc(OC)cc3C2N2C(=O)CN(Cc3ccccc3)C(=O)[C@@]12C (stereo not given in full)	nt	10	nt	nt	nt	nt	nt
CCOC(=O)C(C)Sc1nc(-c2cccs2)ccc1C#N (stereo not given)	21	-9	93	41*	10	2	4
COc1ccc(OC)c(C=NNc2nccs2)c1	nt	13	nt	nt	nt	nt	nt
CN(C)c1ccc(C=Cc2cc[n+](C)c3ccccc23)cc1	nt	21	nt	nt	nt	nt	nt
CCCC(=C1c2ccccc2C(=O)N1c1ccccc1)c1ccc(OC2CCCCO2)cc1 (stereo not given)	nt	9	nt	nt	nt	nt	nt
O=C1OC(c2ccc([N+](=O)[O-])cc2)=N/C1=C/N1CC2CC(C1)c1cccc(=O)n1C2 (stereo not given)	21	-1	-1	0	21	nt	nt
CCOC(=O)CCSc1nc(C)c2cc(OC)ccc2n1	0	2	4	36*	-31	140*	116*
O=C(Nc1nnc(Cc2ccccc2)s1)c1ccco1	26	0	6	-2	-19	nt	nt
COC(=O)C1=COC(C)C2CN3CC[C@@]4(C(=O)Nc5ccccc54)C3CC12 (stereo not given in full)	nt	9	nt	nt	nt	nt	nt
COC(=O)NN=Cc1ccccc1Cl	nt	12	nt	nt	nt	nt	nt
CC(=O)CC1c2ccccc2S(=O)(=O)N1C1CCCC1 (stereo not given)	nt	20	nt	nt	nt	nt	nt
CCOC1OC(C(=O)N2CCOCC2)=CC(c2coc3ccccc3c2=O)C1CCCO (stereo not given)	nt	0	nt	nt	nt	nt	nt
O=C(NCC1CC1)C1Cc2c(-c3ccc4c(c3)OCO4)ccnc2O1 (stereo not given)	12	nt	nt	54*	nt	138*	95*
O=C(NCc1ccccn1)c1coc(=O)c(Br)c1	12	4	-4	78*	-1	-4	-6
COc1cccc(-c2c(C(=O)NN=C(C)COc3ccccc3)nnn2-c2nonc2N)c1	nt	-2	nt	nt	nt	nt	nt
SMILES	GDH-TPI counter-1	Mtb hypoxia rep	Mtb bLac sens	FBA Mtb inh	VHR inh abs	Mtb FBA confirm	GDH-TPI counter-2	others
Cc1csc2ncc(C(=O)NCc3ccccn3)c(=O)n12	36*	12	1	65*	22	175*	147*
Cc1ccc(O)c(-c2cc(-c3ccccc3F)[nH]n2)c1	-12	14	76	0	16	nt	nt
O=C(O)c1cc(-c2c[nH]c3ccccc23)nc2ccc3ccccc3c12	18	nt	-1	45*	16	+	136*
CN1Cc2c(N3CCOCC3)nc3sc(C#N)c(N)c3c2CC1(C)C	6	10	5	78*	14	14	-5	GDH-TPI dose=1.8*
CC1(C)Cc2c(C#N)c(SCC(=O)c3ccccc3)nc(N3CCOCC3)c2CO1	10	nt	-4	4	-35	nt	nt
CC(=O)c1cccc(NC(=O)CON=C2CCCc3nonc32)c1	nt	13	nt	nt	nt	nt	nt
CCOC(=O)[C@]12Cc3cc4c(cc3C1N(Cc1ccccc1)C(=O)c1ccccc12)OCO4 (stereo not given in full)	nt	6	nt	nt	nt	nt	nt
COC(=O)c1ccccc1NC(=O)CN1CCN(c2ccccn2)CC1	-7	9	0	-2	26	nt	nt
O=C(O)c1ccccc1NC(c1ccccc1)c1ccc2cccnc2c1O (stereo not given)	13	nt	nt	38*	nt	+	+
Cc1ccc2c(n1)sc1c(-c3ccccc3)c(C#N)c(N)nc12	20	3	0	69*	17	163*	168*
CC(=O)Nc1ccc(S(=O)(=O)Nc2nc3ccccc3nc2Nc2ccccc2)cc1	7	2	-4	82*	-10	+	+
CCCCN(CCCC)Cc1cc(=O)oc2cc(OC)ccc12	nt	nt	nt	45*	nt	+	+
CCOC(=O)N(NC(=O)C(O)(C(C)C)C(C)C)c1ccccc1	7	16	-1	101*	6	47*	55*
CN(Cc1ccccc1)C(=O)COC(=O)c1ccc(Cl)cc1N	0	-2	7	50*	29	101*	90*
Cc1cc(NCc2ccccn2)n2c(nc3ccccc32)c1C#N	0	3	nt	21	30	nt	nt
Cc1ccc2nc(-c3ccc(NC(=O)COC(=O)c4ccc(=O)[nH]c4)cc3)sc2c1	9	-7	0	39*	8	39*	30*
CCc1cc2c3c(c(=O)oc2cc1OCC(=O)OC)CCCC3	7	12	87	54*	11	48*	31*
CCNc1oc(/C=C/c2ccc(OCC)cc2)nc1C#N	17	3	11	29*	-2	86*	71*
COc1ccc(S(=O)(=O)Nc2nc3ccccc3nc2Nc2cccc(C(=O)O)c2)cc1	38*	-3	0	32*	9	+	+
O=C(COC(=O)[C@@H]1CCCN1C(=O)c1cccs1)NCCc1ccccc1	0	12	4	27*	-6	-1	-1
Cc1cc(=O)oc2c3c(cc(OCC(=O)Nc4cccnc4)c12)OC(C)(C)CC3	7	nt	4	12	13	nt	nt
COc1cc2oc(=O)ccc2cc1[C@H](O)[C@@H](O)C(C)(C)O	26	5	-1	49*	nt	47*	32*
CCCc1c(C(=O)NN=Cc2cccc3ccccc23)nnn1-c1nonc1N	nt	0	nt	nt	nt	nt	nt

High-throughput results (PubChem)
